# How the values were obtained:
# [1] = target: Large ribosomal subunit protein eL27 (UniProt P61353); assay: cross-link between two proteins; cross-linking mass spectrometry
# [2] = target: Large ribosomal subunit protein eL30 (UniProt P62888); assay: as above
# [3] = target: Large ribosomal subunit protein eL34 (UniProt Q9D1R9); assay: as above
# [4] = target: Large ribosomal subunit protein eL42 (UniProt P83881); assay: as above
# [5] = target: Large ribosomal subunit protein mL53 (UniProt Q96EL3); assay: as above
# [6] = target: Large ribosomal subunit protein uL1 (UniProt P62906); assay: as above
# [7] = target: Large ribosomal subunit protein uL22 (UniProt Q9CPR4); assay: as above
# [8] = target: Complex III assembly factor LYRM7 (UniProt Q5U5X0); assay: cross-linking mass spectrometry
# [9] = target: Malate dehydrogenase, mitochondrial (UniProt P40926); assay: cross-linking mass spectrometry
# [10] = target: Elongation factor 1-alpha 1 (UniProt P68104); assay: cross-linking mass spectrometry
# Histone H2B type 1-C/E/G = Histone H2B type 1-C/E/G (UniProt Q6ZWY9); assay: cross-linking mass spectrometry
# [11] = target: Large ribosomal subunit protein uL11 (UniProt P30050); assay: cross-linking mass spectrometry
# [12] = target: Large ribosomal subunit protein uL11m (UniProt Q9Y3B7); assay: cross-linking mass spectrometry
# [13] = target: Large ribosomal subunit protein uL5 (UniProt P62913); assay: cross-linking mass spectrometry
# [14] = target: Leucine-rich repeat-containing protein 59 (UniProt Q96AG4); assay: cross-linking mass spectrometry
# [15] = target: Poly(A) RNA polymerase, mitochondrial (UniProt Q9NVV4); assay: cross-linking mass spectrometry
# [16] = target: Ribosome-binding protein 1 (UniProt Q9P2E9); assay: cross-linking mass spectrometry
# [17] = target: Small ribosomal subunit protein uS15 (UniProt P62301); assay: cross-linking mass spectrometry
# [18] = target: Small ribosomal subunit protein eS27 (UniProt Q6ZWU9); assay: cross-link between two proteins; cross-linking mass spectrometry
# [19] = target: MICOS complex subunit MIC60 (UniProt Q16891); assay: as above
# [20] = target: Cytochrome c oxidase assembly factor 7 (UniProt Q96BR5); assay: mass-spectrometry hit list; affinity purification or IP with mass spectrometry; cross-linking mass spectrometry
# [21] = target: Mitochondrial fission 1 protein (UniProt Q9CQ92); assay: cross-link between two proteins; cross-linking mass spectrometry
# Sequence of Mitochondrial fission 1 protein (Q9CQ92 whole entry): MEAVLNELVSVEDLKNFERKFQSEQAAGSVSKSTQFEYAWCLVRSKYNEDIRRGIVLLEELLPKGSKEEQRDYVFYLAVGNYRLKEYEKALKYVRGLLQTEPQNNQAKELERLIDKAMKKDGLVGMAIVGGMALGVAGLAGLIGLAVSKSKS
# [22] = target: Plasma membrane calcium-transporting ATPase 2 (UniProt Q9R0K7); assay: as above
# Sequence of Plasma membrane calcium-transporting ATPase 2 (Q9R0K7 whole entry): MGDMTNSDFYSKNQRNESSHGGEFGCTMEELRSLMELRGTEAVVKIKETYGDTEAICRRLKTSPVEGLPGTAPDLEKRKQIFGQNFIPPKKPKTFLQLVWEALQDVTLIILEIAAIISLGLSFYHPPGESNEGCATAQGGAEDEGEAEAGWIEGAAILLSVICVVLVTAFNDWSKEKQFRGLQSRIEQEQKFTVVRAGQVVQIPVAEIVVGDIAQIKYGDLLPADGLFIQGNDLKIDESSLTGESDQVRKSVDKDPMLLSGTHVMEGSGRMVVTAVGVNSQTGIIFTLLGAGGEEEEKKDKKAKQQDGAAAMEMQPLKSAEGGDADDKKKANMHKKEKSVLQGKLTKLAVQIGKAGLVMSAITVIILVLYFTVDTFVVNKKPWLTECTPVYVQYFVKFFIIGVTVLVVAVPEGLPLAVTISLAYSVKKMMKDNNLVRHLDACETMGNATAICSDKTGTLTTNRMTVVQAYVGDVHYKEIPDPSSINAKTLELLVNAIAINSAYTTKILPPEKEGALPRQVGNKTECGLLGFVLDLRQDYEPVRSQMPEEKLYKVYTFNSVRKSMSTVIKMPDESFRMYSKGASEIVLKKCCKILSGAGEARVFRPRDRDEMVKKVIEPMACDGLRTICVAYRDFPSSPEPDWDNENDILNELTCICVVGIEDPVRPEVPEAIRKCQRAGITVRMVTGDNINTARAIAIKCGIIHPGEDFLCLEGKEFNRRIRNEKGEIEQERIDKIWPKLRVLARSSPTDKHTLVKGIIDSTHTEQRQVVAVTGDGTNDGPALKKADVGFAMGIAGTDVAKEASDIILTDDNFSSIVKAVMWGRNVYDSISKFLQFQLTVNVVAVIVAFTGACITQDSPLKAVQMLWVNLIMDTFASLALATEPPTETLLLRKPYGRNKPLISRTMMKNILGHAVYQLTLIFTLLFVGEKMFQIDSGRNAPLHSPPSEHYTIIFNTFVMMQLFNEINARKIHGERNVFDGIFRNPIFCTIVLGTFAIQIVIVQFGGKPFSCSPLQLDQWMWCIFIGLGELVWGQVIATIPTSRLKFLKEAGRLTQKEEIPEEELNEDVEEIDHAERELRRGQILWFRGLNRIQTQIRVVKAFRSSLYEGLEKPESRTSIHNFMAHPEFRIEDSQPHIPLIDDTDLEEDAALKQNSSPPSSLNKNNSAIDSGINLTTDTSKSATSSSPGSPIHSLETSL
# Protein piccolo = Protein piccolo (UniProt Q9QYX7); assay: as above
# [23] = target: Ragulator complex protein LAMTOR4 (UniProt Q0VGL1); assay: as above
# [24] = target: Ras-related C3 botulinum toxin substrate 1 (UniProt P63000); assay: as above
# [25] = target: Small ribosomal subunit protein RACK1 (UniProt P68040); assay: as above
# [26] = target: Small ribosomal subunit protein eS19 (UniProt Q9CZX8); assay: as above
# [27] = target: Small ribosomal subunit protein eS4, X isoform (UniProt P62701); assay: as above
# [28] = target: Small ribosomal subunit protein uS19 (UniProt P62841); assay: as above
# [29] = target: Small ribosomal subunit protein uS4 (UniProt Q6ZWN5); assay: as above
# Syntaxin-1B = Syntaxin-1B (UniProt P61264); assay: as above
# Sequence of Syntaxin-1B (P61264 whole entry): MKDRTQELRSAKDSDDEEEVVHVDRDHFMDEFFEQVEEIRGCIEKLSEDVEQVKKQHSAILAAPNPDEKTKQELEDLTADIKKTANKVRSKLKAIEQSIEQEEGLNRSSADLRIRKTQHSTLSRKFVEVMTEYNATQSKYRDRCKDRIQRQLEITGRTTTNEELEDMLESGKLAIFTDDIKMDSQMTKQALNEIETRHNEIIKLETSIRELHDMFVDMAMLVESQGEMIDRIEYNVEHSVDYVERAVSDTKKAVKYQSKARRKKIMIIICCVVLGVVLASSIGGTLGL
# Tubulin alpha-1C chain = Tubulin alpha-1C chain (UniProt Q9BQE3); assay: as above
# Tubulin beta-2A chain = Tubulin beta-2A chain (UniProt Q7TMM9); assay: as above
# Sequence of Tubulin beta-2A chain (Q7TMM9 whole entry, the tested form may be a part): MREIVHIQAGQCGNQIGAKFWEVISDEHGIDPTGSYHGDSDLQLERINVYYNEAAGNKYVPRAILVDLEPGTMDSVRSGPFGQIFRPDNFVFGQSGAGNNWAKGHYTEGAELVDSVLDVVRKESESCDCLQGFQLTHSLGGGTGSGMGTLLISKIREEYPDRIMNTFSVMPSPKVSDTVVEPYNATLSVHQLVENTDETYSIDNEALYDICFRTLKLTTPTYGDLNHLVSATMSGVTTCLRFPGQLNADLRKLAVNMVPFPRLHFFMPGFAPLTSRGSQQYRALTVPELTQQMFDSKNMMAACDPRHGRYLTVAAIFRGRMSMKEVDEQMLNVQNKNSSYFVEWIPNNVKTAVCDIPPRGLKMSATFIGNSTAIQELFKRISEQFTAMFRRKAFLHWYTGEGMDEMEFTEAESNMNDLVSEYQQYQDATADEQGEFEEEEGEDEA
# [30] = target: Ubiquitin-like FUBI-ribosomal protein eS30 fusion protein (UniProt P62861); assay: as above
# [31] = target: Ubiquitin-ribosomal protein eS31 fusion protein (UniProt P62979); assay: as above
# [32] = target: cAMP-dependent protein kinase catalytic subunit beta (UniProt P68181); assay: as above
# [33] = target: cAMP-dependent protein kinase type II-beta regulatory subunit (UniProt P31324); assay: as above
# Sequence of cAMP-dependent protein kinase type II-beta regulatory subunit (P31324 whole entry): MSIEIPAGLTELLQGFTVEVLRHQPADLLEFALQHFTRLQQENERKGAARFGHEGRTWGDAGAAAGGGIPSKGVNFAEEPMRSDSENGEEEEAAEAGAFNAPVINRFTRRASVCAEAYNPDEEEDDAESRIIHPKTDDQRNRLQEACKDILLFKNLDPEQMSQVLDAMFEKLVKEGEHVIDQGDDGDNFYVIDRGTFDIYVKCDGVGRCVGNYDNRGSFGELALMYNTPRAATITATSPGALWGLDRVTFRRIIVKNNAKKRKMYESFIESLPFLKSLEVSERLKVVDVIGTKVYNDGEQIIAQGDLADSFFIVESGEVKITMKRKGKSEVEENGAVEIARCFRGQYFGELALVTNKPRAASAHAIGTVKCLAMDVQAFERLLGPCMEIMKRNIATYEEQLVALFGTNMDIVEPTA
# Sequence of Dynein light chain 2, cytoplasmic, Q9D0M5 (Q9D0M5 whole entry): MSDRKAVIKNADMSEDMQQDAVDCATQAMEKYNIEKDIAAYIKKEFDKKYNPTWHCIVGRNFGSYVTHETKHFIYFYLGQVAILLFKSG
# Sequence of cAMP-dependent protein kinase type II-alpha regulatory subunit, P12367 (P12367 whole entry): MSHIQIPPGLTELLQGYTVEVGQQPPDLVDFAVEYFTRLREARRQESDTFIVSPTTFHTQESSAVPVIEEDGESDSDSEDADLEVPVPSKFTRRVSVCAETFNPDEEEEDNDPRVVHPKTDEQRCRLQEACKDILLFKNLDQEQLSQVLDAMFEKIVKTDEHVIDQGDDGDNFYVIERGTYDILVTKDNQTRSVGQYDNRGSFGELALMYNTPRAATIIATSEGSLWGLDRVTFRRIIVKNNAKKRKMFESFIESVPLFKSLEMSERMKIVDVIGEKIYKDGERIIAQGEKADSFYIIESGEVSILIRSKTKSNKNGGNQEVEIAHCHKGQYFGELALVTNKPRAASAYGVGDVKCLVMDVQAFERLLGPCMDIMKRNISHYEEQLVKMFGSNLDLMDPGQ
# Sequence of Ras-related protein Rab-14, Q91V41 (Q91V41 whole entry): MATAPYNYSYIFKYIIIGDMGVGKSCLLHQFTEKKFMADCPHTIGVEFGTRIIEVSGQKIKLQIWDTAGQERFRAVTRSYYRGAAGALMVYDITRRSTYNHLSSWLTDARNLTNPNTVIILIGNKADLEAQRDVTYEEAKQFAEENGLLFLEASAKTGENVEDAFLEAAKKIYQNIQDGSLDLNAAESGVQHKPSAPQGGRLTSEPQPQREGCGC
# Sequence of Syntaxin-1A, O35526 (O35526 whole entry): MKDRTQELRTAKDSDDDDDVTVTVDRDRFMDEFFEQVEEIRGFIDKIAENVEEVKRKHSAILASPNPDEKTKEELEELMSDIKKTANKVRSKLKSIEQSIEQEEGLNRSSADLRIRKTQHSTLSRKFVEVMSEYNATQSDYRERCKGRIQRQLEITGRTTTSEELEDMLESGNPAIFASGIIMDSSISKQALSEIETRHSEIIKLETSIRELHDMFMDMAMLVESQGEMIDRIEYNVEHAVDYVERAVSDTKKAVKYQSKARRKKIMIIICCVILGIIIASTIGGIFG
# Sequence of Tubulin alpha-1A chain, P68369 (P68369 whole entry): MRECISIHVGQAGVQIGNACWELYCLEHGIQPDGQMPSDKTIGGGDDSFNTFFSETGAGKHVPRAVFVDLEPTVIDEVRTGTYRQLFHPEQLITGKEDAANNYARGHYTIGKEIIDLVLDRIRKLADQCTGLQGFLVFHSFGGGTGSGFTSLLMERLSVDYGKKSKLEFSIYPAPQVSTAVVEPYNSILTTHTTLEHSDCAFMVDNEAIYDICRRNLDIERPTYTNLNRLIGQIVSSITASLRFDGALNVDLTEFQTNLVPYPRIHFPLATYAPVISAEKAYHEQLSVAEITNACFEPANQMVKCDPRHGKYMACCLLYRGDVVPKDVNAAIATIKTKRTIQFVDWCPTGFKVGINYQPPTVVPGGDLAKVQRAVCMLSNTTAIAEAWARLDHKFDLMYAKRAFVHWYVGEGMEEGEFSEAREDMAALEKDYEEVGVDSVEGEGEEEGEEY
substance,measurement,setting,value
"Large ribosomal subunit protein eL34, P49207",listed as a hit,[1],yes
same,listed as a hit,[2],yes
"Large ribosomal subunit protein eL43, P61513",listed as a hit,[2],yes
"Large ribosomal subunit protein eL8, P12970",listed as a hit,[3],yes
"Large ribosomal subunit protein uL5, P62913",listed as a hit,[4],yes
"Large ribosomal subunit protein uL10m, Q7Z7H8",listed as a hit,[5],yes
"Small ribosomal subunit protein eS1, P61247",listed as a hit,[6],yes
"Large ribosomal subunit protein eL31, P62900",listed as a hit,[7],yes
"Acyl carrier protein, mitochondrial, O14561",listed as a hit,[8],yes
same,listed as a hit,[9],yes
"Actin, cytoplasmic 2, P63261",listed as a hit,[10],yes
"Histone H3.3, P84244",listed as a hit,Histone H2B type 1-C/E/G,yes
"Elongation factor 2, P13639",listed as a hit,[11],yes
"Large ribosomal subunit protein mL53, Q96EL3",listed as a hit,[12],yes
"Small ribosomal subunit protein uS19, P62841",listed as a hit,[13],yes
"Large ribosomal subunit protein uL2, P62917",listed as a hit,[14],yes
"Leucine-rich PPR motif-containing protein, mitochondrial, P42704",listed as a hit,[15],yes
"Large ribosomal subunit protein uL1, P62906",listed as a hit,[16],yes
"Small ribosomal subunit protein eS7, P62082",listed as a hit,[17],yes
same,listed as a hit,[18],yes
"Adenylate kinase 2, mitochondrial, P54819",listed as a hit,[19],yes
same,listed as a hit,[20],yes
"Ras-related protein Rab-14, Q91V41",listed as a hit,[21],yes
P62204,listed as a hit,[22],yes
"Dynein light chain 2, cytoplasmic, Q9D0M5",listed as a hit,Protein piccolo,yes
"Ragulator complex protein LAMTOR5, O43504",listed as a hit,[23],yes
"Ras-related C3 botulinum toxin substrate 3, P60763",listed as a hit,[24],yes
"Small ribosomal subunit protein uS3, P62908",listed as a hit,[25],yes
"Small ribosomal subunit protein uS9, P14131",listed as a hit,[26],yes
"Small ribosomal subunit protein uS4, P46781",listed as a hit,[27],yes
"Small ribosomal subunit protein uS13, P62269",listed as a hit,[28],yes
"Small ribosomal subunit protein uS5, P25444",listed as a hit,[29],yes
"Small ribosomal subunit protein eS4, P62702",listed as a hit,[29],yes
"Syntaxin-1A, O35526",listed as a hit,Syntaxin-1B,yes
"L-lactate dehydrogenase A chain, P00338",listed as a hit,Tubulin alpha-1C chain,yes
"Tubulin alpha-1A chain, P68369",listed as a hit,Tubulin beta-2A chain,yes
"Small ribosomal subunit protein uS3, P23396",listed as a hit,[30],yes
"Small ribosomal subunit protein uS15, P62277",listed as a hit,[31],yes
"Small ribosomal subunit protein eS7, P62081",listed as a hit,[31],yes
"cAMP-dependent protein kinase catalytic subunit alpha, P05132",listed as a hit,[32],yes
"cAMP-dependent protein kinase type II-alpha regulatory subunit, P12367",listed as a hit,[33],yes
